Experiment [1] concerns the target Cell division control protein 42 homolog (Homo sapiens) (UniProt P60953). In words: activated mutant Cdc42 GTP-binding inhibitors, dose response, biochemical, multiplex bead flow cytometry, Bodipy-FL-GTP (AID 1333;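 active = fitted half-maximal concentration within the tested dose range, moderate curve steepness, a statistically real signal drop, and little compound fluorescence or tag-binding interference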). A general note: In flow cytometry, cells or beads pass a laser one at a time.
For experiment [2] the target is unchanged. Description: wildtype Cdc42 GTP-binding inhibitors, dose response, biochemical, multiplex bead flow cytometry, Bodipy-FL-GTP (AID 1334;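 active = fitted half-maximal concentration within the tested range, moderate curve steepness, significant signal drop, and little compound fluorescence or bead-linkage interference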). The following applies: bead-based flow cytometry, Bodipy-FL-GTP binding to GST-Cdc42; at 100 µM (top of the series) unless noted.
The target in experiment [3] is GTPase HRas (Homo sapiens) (UniProt P01112). Description: inhibitors of GTP binding to wildtype Ras, dose response, biochemical, multiplex bead flow cytometry (AID 1335;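 active = fitted half-maximal concentration within 10 nM to 100 µM, steepness 0.5 to 2, significant signal drop, low assay interference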). The following applies: bead-based flow cytometry, Bodipy-GTP binding to GST-Ras; at 100 µM (top of the series) unless noted.
Experiment [4] concerns Ras-related protein Rab-7a (dog), GTP binding. In words: Rab7 GTP binding inhibitors, potency, dose response, biochemical, wildtype, multiplex bead flow cytometry (AID 1336; call rule not given here).
For experiment [5], the target named is Ras-related C3 botulinum toxin substrate 1 (Homo sapiens) (UniProt P63000). In words: wildtype Rac1 GTP binding inhibitors, dose response, biochemical, multiplex bead flow cytometry (AID 1340). Particulars: GST-Rac1 beads, Bodipy-FL-GTP binding; at 100 µM (top of the series) unless noted.
The target in experiment [6] is GTPase HRas (Homo sapiens) (UniProt P01112). Description: activated Ras mutant GTP binding inhibitors, dose response, biochemical, multiplex bead flow cytometry (AID 1341;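 active = dose-response curve with midpoint inside the tested range, moderate steepness, significant amplitude and little compound fluorescence or bead-attachment interference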;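 note: GST-tagged constitutively activated Ras mutant immobilized on beads and multiplexed with other GTPases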).

For part of these data: Entries with a potency or affinity are not part of this list. Calls of active or inactive are those of the source.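 Rule for the calls, unless noted: active = dose curve with midpoint inside tested range, moderate steepness, plateau gap beyond fit error, low compound glow and bead-link interference; inactive = the rest.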

Cell division control protein 42 homolog (Homo sapiens), sequence (P60953 whole entry, looked up): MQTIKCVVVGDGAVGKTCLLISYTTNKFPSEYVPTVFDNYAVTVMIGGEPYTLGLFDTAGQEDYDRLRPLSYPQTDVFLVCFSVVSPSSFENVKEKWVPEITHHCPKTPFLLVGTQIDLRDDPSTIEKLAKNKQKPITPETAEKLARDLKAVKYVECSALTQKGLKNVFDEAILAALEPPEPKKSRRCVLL
GTPase HRas (Homo sapiens), sequence (P01112 whole entry, looked up): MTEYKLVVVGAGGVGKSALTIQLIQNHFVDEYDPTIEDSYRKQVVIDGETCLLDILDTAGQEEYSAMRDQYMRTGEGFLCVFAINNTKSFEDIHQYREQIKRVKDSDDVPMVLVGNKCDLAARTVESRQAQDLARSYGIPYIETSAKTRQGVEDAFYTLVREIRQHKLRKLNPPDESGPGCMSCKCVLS

With `CCCc1cc(N2CCN(C(=O)c3ccco3)CC2)n2c(nc3ccccc32)c1C#N`, the call in experiment [1], in experiment [4] and in experiment [6] was inactive. The same compound displayed a fluorescence, percent of control (lower = inhibition) in experiment [2] of 34.7%. In experiment [3], this compound had a GTP binding, percent of control of 79%. In experiment [5], this compound returned a GTP binding signal, raw median fluorescence (lower = inhibition) (MCF (arbitrary fluorescence units)) of 240.

In the case of `O=C(O)c1ccc(CNCc2ccc(F)cc2)cc1`, the compound was called inactive in experiment [1], in experiment [4] and in experiment [6]. Also, the fluorescence, percent of control (lower = inhibition) in experiment [2] is 43.1%. For the same compound, in experiment [3], the GTP binding, percent of control stood at 87.8%. Moreover, the GTP binding signal, raw median fluorescence (lower = inhibition) (MCF (arbitrary fluorescence units)) in experiment [5] was 260.

For `CCOc1cc(C2c3c(-c4ccccc4)n[nH]c3C(=O)N2c2ccc(C(=O)O)cc2)ccc1O` (centres undefined), the call in experiment [1], in experiment [4] and in experiment [6] was inactive. Further, in experiment [2], the fluorescence, percent of control (lower = inhibition) amounted to 29%. This compound also returned a GTP binding, percent of control in experiment [3] of 79.3%. This compound yielded a GTP binding signal, raw median fluorescence (lower = inhibition) (MCF (arbitrary fluorescence units)) in experiment [5] of 95.9.

In the case of `COc1ccccc1OCCn1cc(C(=O)O)c2cccc(C)c21`, the outcome in experiment [1], in experiment [4] and in experiment [6] was inactive. Moreover, in experiment [2], the fluorescence, percent of control (lower = inhibition) is 50.6%. Also, in experiment [3], the GTP binding, percent of control is 200%. Also, the GTP binding signal, raw median fluorescence (lower = inhibition) (MCF (arbitrary fluorescence units)) in experiment [5] is 55.9.

Turning to `CC(C)(C)C(=O)c1sc2nc(-c3cccs3)cc(C(F)(F)F)c2c1N`, the result in experiment [1], in experiment [4] and in experiment [6] was inactive. This compound also returned a fluorescence, percent of control (lower = inhibition) in experiment [2] of 86.4%. Besides, the GTP binding, percent of control in experiment [3] is 182%. For the same compound, in experiment [5], the GTP binding signal, raw median fluorescence (lower = inhibition) (MCF (arbitrary fluorescence units)) was determined as 194.

With `COc1cc(/C=N/Nc2ccc(S(N)(=O)=O)cc2)cc(OC)c1OC`, the call in experiment [1], in experiment [4] and in experiment [6] was inactive. Further, the fluorescence, percent of control (lower = inhibition) in experiment [2] came out at 31.7%. Moreover, the GTP binding, percent of control in experiment [3] turned out to be 75.4%. Besides, the GTP binding signal, raw median fluorescence (lower = inhibition) (MCF (arbitrary fluorescence units)) in experiment [5] worked out at 175.

As to `O=C(O)c1cc(Sc2ccccc2)nc2ccccc12`, the compound was classed as inactive in experiment [1], in experiment [4] and in experiment [6]. In experiment [2], this compound showed a fluorescence, percent of control (lower = inhibition) of 56.6%. The compound further had a GTP binding, percent of control in experiment [3] of 81.9%. The GTP binding signal, raw median fluorescence (lower = inhibition) (MCF (arbitrary fluorescence units)) in experiment [5] turned out to be 30.1.

Turning to `CCC(/C=C1\Sc2ccc(OC)cc2N1CCO)=C\c1sc2ccc(OC)cc2[n+]1CCO`, the call in experiment [1], in experiment [4] and in experiment [6] was inactive. In experiment [2], this compound came in with a fluorescence, percent of control (lower = inhibition) of 22.6%. Moreover, in experiment [3], the GTP binding, percent of control was determined as 46.8%. In experiment [5], this compound had a GTP binding signal, raw median fluorescence (lower = inhibition) (MCF (arbitrary fluorescence units)) of 187.

Take `COc1ccc(C(=O)O)c(OCc2c(C)cccc2C)c1`: the compound was classed as inactive in experiment [1], in experiment [4] and in experiment [6]. Moreover, the fluorescence, percent of control (lower = inhibition) in experiment [2] is 59%. In experiment [3], the GTP binding, percent of control came to 208%. Besides, in experiment [5], the GTP binding signal, raw median fluorescence (lower = inhibition) (MCF (arbitrary fluorescence units)) came out at 55.5.

Regarding `CS(=O)(=O)N1CCN(C(=O)C2c3ccccc3Oc3ccccc32)CC1`, the compound was classed as inactive in experiment [1], in experiment [4] and in experiment [6]. This compound also gave a fluorescence, percent of control (lower = inhibition) in experiment [2] of 36.7%. The compound further returned a GTP binding, percent of control in experiment [3] of 78.7%. The compound further had a GTP binding signal, raw median fluorescence (lower = inhibition) (MCF (arbitrary fluorescence units)) in experiment [5] of 268.

On to `CCCCn1c(O)c(N=NC(=O)c2ccccc2NS(=O)(=O)c2cccs2)c2ccccc21`, for which the outcome in experiment [1], in experiment [4] and in experiment [6] was inactive. The fluorescence, percent of control (lower = inhibition) in experiment [2] came out at 37.3%. The same compound yielded a GTP binding, percent of control in experiment [3] of 87.8%. Further, the GTP binding signal, raw median fluorescence (lower = inhibition) (MCF (arbitrary fluorescence units)) in experiment [5] was 280.

For the compound `O=S1(=O)N=C(N=Nc2c(O)[nH]c3ccccc23)c2ccccc21`, the compound was called inactive in experiment [1], in experiment [4] and in experiment [6]. In experiment [2], this compound returned a fluorescence, percent of control (lower = inhibition) of 27.7%. Besides, the GTP binding, percent of control in experiment [3] was determined as 62.5%. For the same compound, in experiment [5], the GTP binding signal, raw median fluorescence (lower = inhibition) (MCF (arbitrary fluorescence units)) amounted to 129.

Take `Cn1c(=O)c2cc(S(=O)(=O)NCCC(=O)NCc3ccccc3Cl)ccc2n(C)c1=O`: the compound was called inactive in experiment [1], in experiment [4] and in experiment [6]. In experiment [2], this compound showed a fluorescence, percent of control (lower = inhibition) of 64%. In addition, in experiment [3], the GTP binding, percent of control is 109%. For the same compound, in experiment [5], the GTP binding signal, raw median fluorescence (lower = inhibition) (MCF (arbitrary fluorescence units)) amounted to 122.

In the case of `O=S(=O)(CC(CN1CCOCC1)N1CCOCC1)c1ccccc1` (centres undefined), the result in experiment [1], in experiment [4] and in experiment [6] was inactive. The compound further displayed a fluorescence, percent of control (lower = inhibition) in experiment [2] of 43.3%. Besides, in experiment [3], the GTP binding, percent of control was found to be 92.1%. The GTP binding signal, raw median fluorescence (lower = inhibition) (MCF (arbitrary fluorescence units)) in experiment [5] came out at 310.

These data come from PubChem BioAssay.
